# Data taken from PubChem BioAssay (NCI).
# The panel holds about 79,000 compounds, 15% with a hit somewhere; the sample as a whole holds those more often. Activity calls are given as the source filed them. No stated cut-off is given here; in the data, active means growth inhibition above about 70%; inactive means the rest.
# Test: NCI Yeast Anticancer Drug Screen. Data for the mec2-1 strain (AID 157)
# Details: S. cerevisiae mec2-1 strain, at 50.0 µM, hits give high values
# Method in brief: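 mec2-1 yeast strain, carrying an alteration in DNA damage repair or cell cycle control, was exposed to compounds; growth inhibition was measured relative to vehicle-treated controls.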
row,Structure (SMILES),growth inhibition
1,CC1(C)[C@@H]2CC[C@]1(C)[C@H](OC(=O)CSC#N)C2,98% (active)
2,S=C(N/N=C(/c1ccccc1)c1ccccn1)N1CCCCCC1,80.5% (active)
3,Cc1ccc2[nH]c3c(C)c4cc[n+](C)cc4c(C)c3c2c1,79.8% (active)
4,CNC(=O)OCc1c(COC(=O)NC)c(-c2ccc(-c3ccccc3)cc2)n(C)c1C,13.4% (inactive)
5,COc1ccccc1/C=C1\Sc2scc(-c3cccc([N+](=O)[O-])c3)[n+]2C1=O,89.1% (active)
6,O=[N+]([O-])c1ccc2c(c1)C(N1CCN(CCO)CC1)Cc1ccc(F)cc1S2 (stereo not given),-3.7% (inactive)
7,Cc1ccc(CCC2=CCCc3c2ccc2ccccc32)cc1,6.45% (inactive)
8,O=[N+]([O-])c1cccc2nccc(NCCCO)c12,57.7% (inactive)
9,Cc1ccc(-n2cc(-c3ccc(Cl)cc3)c(C#N)c2N)cc1,47.3% (inactive)
10,Cc1ccc(S/N=C\c2ccccc2O)cc1,73.6% (active)
11,O=C(O)C1OC1(c1cccc(Cl)c1)c1ccccc1Cl (stereo not given),92% (active)
12,NC(=S)N/N=C\c1nccc2ccccc12,99.5% (active)
13,Clc1cccc(C(Nc2nncs2)Nc2nncs2)c1Cl,20.7% (inactive)
14,O=C(OCC=C1CCCC1)c1cc([N+](=O)[O-])cc([N+](=O)[O-])c1,-14.6% (inactive)
15,O=C(Nc1ccccc1)C(=O)C(C(=O)c1ccccc1)C(c1ccccc1)c1ccccc1 (stereo not given),15.9% (inactive)
16,N#CN1C2CCC1CC(=O)C2,43.6% (inactive)
17,COc1ccccc1C(=O)OCC1CCCN2CCCCC12 (stereo not given),93% (active)
18,CCNc1nnc(CSc2nc(-c3ccccc3)c(-c3ccccc3)[nH]2)s1,66% (inactive)
19,O=C1c2ccccc2-c2n[nH]c3cccc1c23,54.3% (inactive)

# Same assay, conditions: S. cerevisiae mec2-1 strain, at 100.0 µM, hits give high values
row,Structure (SMILES),growth inhibition
1,CCC/C(Cl)=N\OC(=O)Nc1cccc(C(F)(F)F)c1,23% (inactive)
2,[O-][n+]1c2ccc(O)cc2nc2ccc(Cl)cc21,51% (inactive)
3,Clc1ccccc1C1OC1c1ccccc1Cl (stereo not given),-37% (inactive)
4,c1ccc2c(c1)c1ncccc1c1nccnc21,4% (inactive)
5,CC(=O)Nc1ccc2c(c1)C(=Nc1ccc(C(=O)O)cc1)c1ccccc1-2,78% (active)
6,COc1ccc(OC)c2cc3ccccc3cc12,8% (inactive)
7,COc1cc(C2c3cc4c(cc3OC(NNc3ccccc3)C2C)OCO4)cc(OC)c1OC (stereo not given),91% (active)
8,O=C1c2cc([N+](=O)[O-])ccc2-c2cccc(F)c21,41% (inactive)
9,CCCCCCCCCCCC(=O)N(C)C,98% (active)
10,CCCCCCCCCCCC1=C(O)C(=O)C=C(O)C1=O,95% (active)
11,Cc1ccc(CSC(N)=Nc2ccccc2)cc1C,40% (inactive)
12,CCCCCCCCCCC1CCC(=O)O1 (stereo not given),99% (active)
13,O=[N+]([O-])c1cc(CCl)ccc1CCl,98% (active)
14,Nc1ccc2c(c1)C(=O)c1cccc(N)c1C2=O,82% (active)
15,CCCCCCCCCCNC(=O)OCC,100% (active)
16,CC1=C(C)Cc2c(O)ccc(O)c2C1,20% (inactive)

row,Structure (SMILES),growth inhibition
1,COc1ccc2c(c1)C(=O)c1ccccc1C2,6% (inactive)
2,CCC(=O)OCCn1c2nc(=O)[nH]c(=O)c-2nc2cc(C)c(C)cc21,-1% (inactive)
3,O=C(OCCN1CCCCCC1)C(c1ccsc1)C1CCCCC1 (stereo not given),32% (inactive)
4,Oc1c(Br)cc(Br)cc1C1CCCCC1,98% (active)
5,CC1(C)[C@@H]2CC[C@]1(C)[C@H](OC(=O)CSC#N)C2,97% (active)
6,S=C(N/N=C(/c1ccccc1)c1ccccn1)N1CCCCCC1,4% (inactive)
7,Cc1ccc2[nH]c3c(C)c4cc[n+](C)cc4c(C)c3c2c1,94% (active)
8,CNC(=O)OCc1c(COC(=O)NC)c(-c2ccc(-c3ccccc3)cc2)n(C)c1C,1% (inactive)
9,COc1ccccc1/C=C1\Sc2scc(-c3cccc([N+](=O)[O-])c3)[n+]2C1=O,90% (active)
10,O=[N+]([O-])c1ccc2c(c1)C(N1CCN(CCO)CC1)Cc1ccc(F)cc1S2 (stereo not given),8% (inactive)
11,Cc1ccc(CCC2=CCCc3c2ccc2ccccc32)cc1,5% (inactive)
12,O=[N+]([O-])c1cccc2nccc(NCCCO)c12,68% (inactive)
13,Cc1ccc(-n2cc(-c3ccc(Cl)cc3)c(C#N)c2N)cc1,1% (inactive)
14,Cc1ccc(S/N=C\c2ccccc2O)cc1,7% (inactive)
15,O=C(O)C1OC1(c1cccc(Cl)c1)c1ccccc1Cl (stereo not given),94% (active)
